Targets with a hit are over-represented here; the source holds about 7,900 in all. About 0.6% of all pairs of compound and target were hits. A number with no mark means an inactive call.
Tests used:
Experiment in all cases: log2 fold change, soluble protein after heating vs DMSO (PISA); higher = thermal stabilisation; K562 cells, 10 uM, 30 min; active = over 0.2 and 3.5 SD of the protein, either way, in both replicates (recomputed)
[1] = compound: Cc1ccc(NC(=O)c2ccc(CN3CC[C@H](N(C)C)C3)c(C(F)(F)F)c2)cc1Nc1nccc(-c2cncnc2)n1 [bafetinib]
In short: (§1)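 Thermal stability values are relative to control samples and come from duplicates. They are expressed as log2 fold changes. For measurement, K562 cells (2×10^6 cells/mL) received 10 μM compound for 30 min, and aliquots were heated for 3 min over 48°C-58°C, pooled, and extracted at 4°C in PBS with 0.5% NP-40. Soluble protein, the supernatant after 21,000xg for 90 min, was quantified by TMTpro 16plex LC-MS/MS with equalised channel sums.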

[2] = compound: Cc1cccc(CC(=O)N2CCc3c2ccc(-c2cn(C)c4ncnc(N)c24)c3F)n1
In short: as §1

[3] = compound: Cc1cn(-c2cc(NC(=O)c3ccc(C)c(Nc4nccc(-c5cccnc5)n4)c3)cc(C(F)(F)F)c2)cn1 [nilotinib]
In short: as §1

[4] = compound: Cc1nc(Nc2n[nH]c3c2CN(C(=O)N[C@H](CN(C)C)c2ccccc2)C3(C)C)c2sccc2n1
In short: as §1

[5] = compound: Cc1nc(Nc2ncc(C(=O)Nc3c(C)cccc3Cl)s2)cc(N2CCN(CCO)CC2)n1 [dasatinib]
In short: as §1

[6] = compound: Cc1ncc(-c2ccnc(Nc3ccc(S(C)(=O)=O)cc3)n2)n1C(C)C
In short: as §1

[7] = compound: Cn1cc(-c2ccc3c(c2)CCN3C(=O)Cc2cccc(C(F)(F)F)c2)c2c(N)ncnc21
In short: as §1

[8] = compound: Cn1cc(-c2ccc3nnc(C(F)(F)c4ccc5ncccc5c4)n3n2)cn1
In short: as §1

[9] = compound: Cn1cncc1[C@@](N)(c1ccc(Cl)cc1)c1ccc2c(c1)c(-c1cccc(Cl)c1)cc(=O)n2C [tipifarnib]
In short: as §1

[10] = compound: FC(F)(F)c1ccc(/C=C/c2nc(COc3ccc(CCCCn4ccnn4)cc3)co2)cc1 [mubritinib]
In short: as §1

[11] = compound: NC(=O)Nc1cc(-c2cccc(F)c2)sc1C(=O)N[C@H]1CCCNC1
In short: as §1

[12] = compound: NC(=O)c1cnc(N[C@@H]2CCCC[C@@H]2N)nc1Nc1cccc(-n2nccn2)c1
In short: as §1

[13] = compound: NC1(c2ccc(-c3nc4ccn5c(=O)[nH]nc5c4cc3-c3ccccc3)cc2)CCC1
In short: as §1

[14] = compound: NCC(=O)Nc1ccc(-n2nc(C(F)(F)F)cc2-c2ccc3c(ccc4ccccc43)c2)cc1
In short: as §1

[15] = compound: Nc1ccccc1NC(=O)c1ccc(CNC(=O)OCc2cccnc2)cc1 [entinostat]
In short: as §1

[16] = compound: O=C(CCCCCCC(=O)Nc1ccccc1)NO [vorinostat]
In short: as §1

[17] = compound: O=C(CCCCCCNC(=O)c1cnc(N(c2ccccc2)c2ccccc2Cl)nc1)NO [citarinostat]
In short: as §1

[18] = compound: O=C(O)c1ccc2c(c1)nc(Nc1cccc(Cl)c1)c1ccncc12 [silmitasertib]
In short: as §1

[19] = compound: O=C1NC(=O)C(c2cnc3ccccn23)=C1c1cn2c3c(cc(F)cc13)CN(C(=O)N1CCCCC1)CC2
In short: as §1

[20] = compound: c1cc(OCCN2CCCCC2)cc(-c2n[nH]c3ccc(-c4nnc[nH]4)cc23)c1
In short: as §1

Sequence of UniProt Q96IV0 (Q96IV0 whole entry, looked up): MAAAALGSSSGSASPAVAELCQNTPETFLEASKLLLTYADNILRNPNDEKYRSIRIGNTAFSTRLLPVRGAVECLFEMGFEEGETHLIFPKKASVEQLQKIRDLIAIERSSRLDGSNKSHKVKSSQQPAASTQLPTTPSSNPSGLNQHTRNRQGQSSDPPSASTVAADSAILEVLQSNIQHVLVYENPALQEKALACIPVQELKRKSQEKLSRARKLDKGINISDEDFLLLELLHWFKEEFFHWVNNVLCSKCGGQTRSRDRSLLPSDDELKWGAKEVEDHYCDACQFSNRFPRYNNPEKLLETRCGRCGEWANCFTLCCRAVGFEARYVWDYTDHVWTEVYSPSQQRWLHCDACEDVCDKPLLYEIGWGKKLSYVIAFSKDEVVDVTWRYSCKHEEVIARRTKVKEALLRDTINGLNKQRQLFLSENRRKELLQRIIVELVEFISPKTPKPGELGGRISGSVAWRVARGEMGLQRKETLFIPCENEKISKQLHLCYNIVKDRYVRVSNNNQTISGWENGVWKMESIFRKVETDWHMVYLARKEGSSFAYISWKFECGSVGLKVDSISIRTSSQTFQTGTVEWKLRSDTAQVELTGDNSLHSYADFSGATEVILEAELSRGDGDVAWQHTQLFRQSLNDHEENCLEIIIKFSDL
Sequence of UniProt P57740 (P57740 whole entry, looked up): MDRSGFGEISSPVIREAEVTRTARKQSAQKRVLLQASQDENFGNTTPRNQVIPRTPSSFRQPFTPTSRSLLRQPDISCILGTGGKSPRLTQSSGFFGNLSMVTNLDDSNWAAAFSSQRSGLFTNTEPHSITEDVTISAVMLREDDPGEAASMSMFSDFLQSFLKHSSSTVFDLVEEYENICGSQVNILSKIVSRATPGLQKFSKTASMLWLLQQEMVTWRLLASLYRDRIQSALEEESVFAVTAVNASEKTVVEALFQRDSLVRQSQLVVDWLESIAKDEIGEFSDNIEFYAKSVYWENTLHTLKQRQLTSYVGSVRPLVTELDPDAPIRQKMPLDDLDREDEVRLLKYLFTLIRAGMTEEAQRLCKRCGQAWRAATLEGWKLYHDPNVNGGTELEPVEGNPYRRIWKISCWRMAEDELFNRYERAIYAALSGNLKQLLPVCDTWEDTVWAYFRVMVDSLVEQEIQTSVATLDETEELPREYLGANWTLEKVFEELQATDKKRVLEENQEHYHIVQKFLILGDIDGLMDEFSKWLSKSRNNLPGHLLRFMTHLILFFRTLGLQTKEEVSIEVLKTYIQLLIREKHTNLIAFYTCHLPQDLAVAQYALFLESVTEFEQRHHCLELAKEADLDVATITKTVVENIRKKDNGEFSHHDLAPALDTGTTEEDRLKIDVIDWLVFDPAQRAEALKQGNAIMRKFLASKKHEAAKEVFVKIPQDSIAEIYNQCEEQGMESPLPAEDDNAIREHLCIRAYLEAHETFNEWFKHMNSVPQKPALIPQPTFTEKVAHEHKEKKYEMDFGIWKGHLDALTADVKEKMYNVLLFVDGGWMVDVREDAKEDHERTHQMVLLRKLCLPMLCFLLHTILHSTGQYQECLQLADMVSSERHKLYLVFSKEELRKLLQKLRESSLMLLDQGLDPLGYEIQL
Sequence of UniProt P22059 (P22059 whole entry, looked up): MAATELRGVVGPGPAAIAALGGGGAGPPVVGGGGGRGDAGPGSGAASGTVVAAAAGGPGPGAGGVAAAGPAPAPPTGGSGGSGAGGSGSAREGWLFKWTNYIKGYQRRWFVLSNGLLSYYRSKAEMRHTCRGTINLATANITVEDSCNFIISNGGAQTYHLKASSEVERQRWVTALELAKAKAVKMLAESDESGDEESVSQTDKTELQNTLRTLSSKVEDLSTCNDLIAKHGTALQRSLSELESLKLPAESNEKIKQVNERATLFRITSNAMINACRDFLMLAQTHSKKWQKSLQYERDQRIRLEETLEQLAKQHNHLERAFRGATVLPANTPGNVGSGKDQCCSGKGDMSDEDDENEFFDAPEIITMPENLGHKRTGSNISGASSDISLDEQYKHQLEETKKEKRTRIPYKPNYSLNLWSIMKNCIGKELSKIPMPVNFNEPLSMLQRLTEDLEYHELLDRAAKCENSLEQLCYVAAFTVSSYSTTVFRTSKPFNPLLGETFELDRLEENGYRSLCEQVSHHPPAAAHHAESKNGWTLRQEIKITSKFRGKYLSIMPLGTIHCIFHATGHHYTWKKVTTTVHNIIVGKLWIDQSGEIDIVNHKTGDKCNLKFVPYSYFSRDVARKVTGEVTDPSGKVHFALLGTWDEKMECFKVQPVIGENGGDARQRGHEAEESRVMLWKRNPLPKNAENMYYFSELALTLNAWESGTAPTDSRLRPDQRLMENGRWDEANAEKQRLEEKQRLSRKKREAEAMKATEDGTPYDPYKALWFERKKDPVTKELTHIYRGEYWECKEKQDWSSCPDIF
Sequence of UniProt Q9Y2A7 (Q9Y2A7 whole entry, looked up): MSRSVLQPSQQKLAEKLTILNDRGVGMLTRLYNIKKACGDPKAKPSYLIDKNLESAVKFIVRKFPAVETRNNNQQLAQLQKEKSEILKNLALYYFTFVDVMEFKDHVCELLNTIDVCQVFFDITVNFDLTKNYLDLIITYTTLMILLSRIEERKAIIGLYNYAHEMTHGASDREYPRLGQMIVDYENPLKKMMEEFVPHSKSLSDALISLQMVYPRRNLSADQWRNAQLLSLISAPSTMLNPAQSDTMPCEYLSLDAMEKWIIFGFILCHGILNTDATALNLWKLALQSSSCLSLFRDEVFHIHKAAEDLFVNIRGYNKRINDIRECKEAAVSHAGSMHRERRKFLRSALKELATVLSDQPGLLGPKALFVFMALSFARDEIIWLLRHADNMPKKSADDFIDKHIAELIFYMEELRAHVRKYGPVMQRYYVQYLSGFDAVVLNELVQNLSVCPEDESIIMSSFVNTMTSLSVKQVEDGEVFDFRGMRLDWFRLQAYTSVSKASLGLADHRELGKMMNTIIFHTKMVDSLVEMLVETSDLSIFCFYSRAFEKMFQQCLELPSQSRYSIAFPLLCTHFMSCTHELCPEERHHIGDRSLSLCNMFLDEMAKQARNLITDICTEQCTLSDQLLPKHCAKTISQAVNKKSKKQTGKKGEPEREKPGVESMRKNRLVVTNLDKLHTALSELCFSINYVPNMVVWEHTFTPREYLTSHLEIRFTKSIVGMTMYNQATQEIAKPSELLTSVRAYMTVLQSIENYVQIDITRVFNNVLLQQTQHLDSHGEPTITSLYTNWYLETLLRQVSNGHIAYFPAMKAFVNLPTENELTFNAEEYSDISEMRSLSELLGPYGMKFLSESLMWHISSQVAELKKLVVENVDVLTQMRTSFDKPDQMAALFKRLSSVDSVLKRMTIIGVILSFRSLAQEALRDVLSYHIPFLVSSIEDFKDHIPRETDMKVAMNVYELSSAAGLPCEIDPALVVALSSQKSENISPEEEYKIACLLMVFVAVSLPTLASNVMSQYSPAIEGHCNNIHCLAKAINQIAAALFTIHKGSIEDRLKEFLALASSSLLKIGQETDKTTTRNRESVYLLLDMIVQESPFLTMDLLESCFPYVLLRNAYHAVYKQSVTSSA
Sequence of UniProt Q9BW27 (Q9BW27 whole entry, looked up): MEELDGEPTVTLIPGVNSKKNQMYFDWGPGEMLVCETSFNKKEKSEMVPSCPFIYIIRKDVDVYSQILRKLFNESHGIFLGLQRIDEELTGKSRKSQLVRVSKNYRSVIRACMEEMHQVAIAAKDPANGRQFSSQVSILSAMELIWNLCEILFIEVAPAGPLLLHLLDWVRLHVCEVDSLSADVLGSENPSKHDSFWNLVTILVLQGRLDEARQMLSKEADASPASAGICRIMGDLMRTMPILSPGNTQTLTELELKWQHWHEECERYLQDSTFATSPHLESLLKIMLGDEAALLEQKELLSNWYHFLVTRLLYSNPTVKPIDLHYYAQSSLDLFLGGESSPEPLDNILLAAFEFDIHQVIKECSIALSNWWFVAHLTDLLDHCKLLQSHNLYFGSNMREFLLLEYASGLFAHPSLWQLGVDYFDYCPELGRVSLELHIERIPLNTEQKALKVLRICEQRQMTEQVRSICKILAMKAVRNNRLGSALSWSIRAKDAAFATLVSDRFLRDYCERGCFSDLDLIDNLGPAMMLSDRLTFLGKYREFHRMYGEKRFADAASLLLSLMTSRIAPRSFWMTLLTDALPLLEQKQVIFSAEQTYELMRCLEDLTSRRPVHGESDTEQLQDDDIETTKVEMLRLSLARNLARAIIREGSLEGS
Sequence of UniProt Q9BWT6 (Q9BWT6 whole entry, looked up): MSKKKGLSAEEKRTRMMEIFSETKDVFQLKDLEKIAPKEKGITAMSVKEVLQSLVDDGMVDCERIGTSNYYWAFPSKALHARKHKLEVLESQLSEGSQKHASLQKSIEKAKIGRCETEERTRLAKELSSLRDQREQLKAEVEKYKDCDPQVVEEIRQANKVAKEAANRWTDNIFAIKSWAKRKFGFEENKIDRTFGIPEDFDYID

Target | log2 fold change [1] | log2 fold change [2] | log2 fold change [3] | log2 fold change [4] | log2 fold change [5] | log2 fold change [6] | log2 fold change [7] | log2 fold change [8] | log2 fold change [9] | log2 fold change [10] | log2 fold change [11] | log2 fold change [12] | log2 fold change [13] | log2 fold change [14] | log2 fold change [15] | log2 fold change [16] | log2 fold change [17] | log2 fold change [18] | log2 fold change [19] | log2 fold change [20]
NCKAP1 isoform 2 (UniProt Q9Y2A7) | -0.028 | 0.08 | -0.016 | -0.045 | -0.096 | -0.04 | 0.04 | -0.004 | -0.005 | 0.002 | 0.066 | -0.009 | -0.12 | -0.025 | 0.024 | 0.063 | 0.015 | -0.029 | -0.055 | 0.046
NPC1 (UniProt O15118) | -0.211 (active) | -0.02 | 0.024 | -0.017 | -0.001 | 0.05 | 0.004 | 0.012 | 0.038 | -0.027 | 0.002 | 0.039 | -0.196 | -0.017 | -0.049 | 0.004 | 0.017 | 0.031 | 0.027 | -0.106
OSBP (UniProt P22059) | -0.017 | 0.005 | 0.123 | -0.257 (active) | -0.08 | -0.067 | -0.024 | -0.024 | -0.085 | 0.012 | -0.007 | 0.019 | -0.17 | -0.036 | 0.024 | 0.013 | 0.03 | 0.014 | -0.131 | -0.066
NISCH (UniProt Q9Y2I1) | -0.053 | 0.053 | -0.138 | -0.158 | -0.233 | -0.324 | -0.002 | -0.02 | -0.03 | -0.009 | -0.052 | -0.293 | -0.354 | -0.168 | 0.101 | 0.09 | 0.023 | 0.065 | 0.081 | -0.147
NUP107 (UniProt P57740) | -0.013 | 0.716 (active) | -0.027 | -0.012 | -0.12 | -0.145 | -0.077 | -0.008 | -0.026 | -0.036 | -0.009 | -0.022 | 0.056 | -0.032 | -0.039 | 0.416 | 0.016 | 0.085 | 0.045 | -0.109
NUP85 (UniProt Q9BW27) | -0.088 | 0.02 | -0.027 | -0.115 | -0.068 | -0.013 | -0.009 | -0.002 | -0.031 | 0.026 | 0.01 | -0.014 | -0.092 | -0.035 | -0.011 | 0.021 | 0.031 | 0.047 | -0.041 | -0.041
MND1 (UniProt Q9BWT6) | -0.168 | 0.042 | 0.032 | 0.003 | -0.037 | -0.015 | -0.056 | -0.132 | 0.04 | 0.043 | -0.024 | -0.012 | -0.118 | -0.119 | 0.041 | -0.11 | -0.033 | -0.014 | -0.042 | -0.146
NGLY1 (UniProt Q96IV0) | 0.039 | 0.055 | -0.068 | -0.038 | -0.064 | 0.021 | -0.009 | -0.034 | -0.067 | -0.062 | -0.073 | 0.059 | -0.151 | -0.109 | 0.025 | 0.008 | 0.079 | 0.079 | 0.059 | -0.059
